The results in this text go back to PubChem BioAssay.

For experiment [1], the system named is PRMT1 (protein arginine N-methyltransferase 1). The experiment is described as follows: small molecules binding arginine methyltransferase PRMT1 – biochemical, small-molecule microarray, 635 nm fluorescence, primary screen (AID 1088).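 Also: binding of Prmt1 protein to compounds spotted on small-molecule microarray slides.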 The conditions noted are these: higher = more signal.
The nature of experiment [2]: growth effects on S. cerevisiae YJM789 – YJM789 clinical isolate, OD600, 24 h, basal, primary screen (AID 1089).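 Also: growth of clinical yeast isolate S. cerevisiae YJM 789 seeded 1000 cells per well; test concentration not given here.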 The following applies: higher = more signal, called active from +8 up or from −8 down.
Experiment [3] in a line: S. pombe growth modifiers, basal conditions – strain 972, OD600, 24 h, no modulator, primary screen (AID 1090).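 Also: basal condition with compound alone and no growth modifier present; test concentration not given here.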 The following applies: S. pombe 972 growth, higher = more signal, called active from +8 up or from −8 down.
Experiment [4] in a line: budding yeast growth modifiers under rapamycin – strain BY4716, OD600, 96 h, primary screen (AID 1091). Also: test concentration not given here. The conditions noted are these: S. cerevisiae BY4716 + rapamycin, higher = more signal, called active from +8 up or from −8 down.
The target of experiment [5] is Torsin-1A-interacting protein 2 (Homo sapiens) (UniProt Q8NFQ8). Description: small molecules binding lysate-expressed LULL1 – cell lysate, human LULL1 lysate, 635/667 nm fluorescence, primary screen (AID 1092).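 Also: probe is lysate of COS7 cells overexpressing human LULL1; score merges per-feature 667 nm fluorescence with signal-to-noise.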 The conditions noted are these: small-molecule microarray, hLULL1 lysate binding, 635 nm fluorescence; higher = more signal.
Experiment [6] is described as follows: optical density change of DRC41 E. coli – strain DRC41, OD650, 24 h, E. coli filamentation project, primary screen (AID 1093).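 Also: MC1000 strain lacking acrAB efflux and sulA so SOS filamentation is blocked; test concentration not given here.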 The following applies: E. coli DRC41 growth, higher = more signal, called active from +8 up or from −8 down.
The nature of experiment [7]: probe aLefty2 binding to arrayed compounds – biochemical, biotinylated probe, 635/667 nm fluorescence, primary screen (AID 1094).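 Also: score merges spot fluorescence near 667 nm with spot signal-to-noise ratio.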 The following applies: small-molecule microarray, higher = more signal.
For experiment [8], the system named is Noggin (protein binding on small-molecule microarray). The experiment is described as follows: small molecules binding Noggin protein – biochemical, 635/667 nm fluorescence, primary screen (AID 1095).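 Also: score merges 667 nm feature fluorescence with signal to noise over triplicate slides.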 The conditions noted are these: 635 nm fluorescence, higher = more signal.
For experiment [9], the target named is Neurogenic locus notch homolog protein 3 (Homo sapiens) (UniProt Q9UM47). Description: small molecules binding NOTCH3 protein – biochemical, 635/667 nm fluorescence, primary screen (AID 1096). The following applies: small-molecule microarray, 635 nm fluorescence, higher = more signal.
Experiment [10] can be described thus: probe aEGFR binding to arrayed compounds – biochemical, biotinylated probe, 635/667 nm fluorescence, primary screen (AID 1097).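 Also: probe is a biotinylated anti-EGFR antibody binding compounds printed on slides; score combines fluorescence near 667 nm and signal to noise of each spot.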 The following applies: small-molecule microarray, higher = more signal.

SMILES strings stand for the structures. The source made the active and inactive calls.

Sequence of Neurogenic locus notch homolog protein 3 (Homo sapiens) (Q9UM47 whole entry, looked up): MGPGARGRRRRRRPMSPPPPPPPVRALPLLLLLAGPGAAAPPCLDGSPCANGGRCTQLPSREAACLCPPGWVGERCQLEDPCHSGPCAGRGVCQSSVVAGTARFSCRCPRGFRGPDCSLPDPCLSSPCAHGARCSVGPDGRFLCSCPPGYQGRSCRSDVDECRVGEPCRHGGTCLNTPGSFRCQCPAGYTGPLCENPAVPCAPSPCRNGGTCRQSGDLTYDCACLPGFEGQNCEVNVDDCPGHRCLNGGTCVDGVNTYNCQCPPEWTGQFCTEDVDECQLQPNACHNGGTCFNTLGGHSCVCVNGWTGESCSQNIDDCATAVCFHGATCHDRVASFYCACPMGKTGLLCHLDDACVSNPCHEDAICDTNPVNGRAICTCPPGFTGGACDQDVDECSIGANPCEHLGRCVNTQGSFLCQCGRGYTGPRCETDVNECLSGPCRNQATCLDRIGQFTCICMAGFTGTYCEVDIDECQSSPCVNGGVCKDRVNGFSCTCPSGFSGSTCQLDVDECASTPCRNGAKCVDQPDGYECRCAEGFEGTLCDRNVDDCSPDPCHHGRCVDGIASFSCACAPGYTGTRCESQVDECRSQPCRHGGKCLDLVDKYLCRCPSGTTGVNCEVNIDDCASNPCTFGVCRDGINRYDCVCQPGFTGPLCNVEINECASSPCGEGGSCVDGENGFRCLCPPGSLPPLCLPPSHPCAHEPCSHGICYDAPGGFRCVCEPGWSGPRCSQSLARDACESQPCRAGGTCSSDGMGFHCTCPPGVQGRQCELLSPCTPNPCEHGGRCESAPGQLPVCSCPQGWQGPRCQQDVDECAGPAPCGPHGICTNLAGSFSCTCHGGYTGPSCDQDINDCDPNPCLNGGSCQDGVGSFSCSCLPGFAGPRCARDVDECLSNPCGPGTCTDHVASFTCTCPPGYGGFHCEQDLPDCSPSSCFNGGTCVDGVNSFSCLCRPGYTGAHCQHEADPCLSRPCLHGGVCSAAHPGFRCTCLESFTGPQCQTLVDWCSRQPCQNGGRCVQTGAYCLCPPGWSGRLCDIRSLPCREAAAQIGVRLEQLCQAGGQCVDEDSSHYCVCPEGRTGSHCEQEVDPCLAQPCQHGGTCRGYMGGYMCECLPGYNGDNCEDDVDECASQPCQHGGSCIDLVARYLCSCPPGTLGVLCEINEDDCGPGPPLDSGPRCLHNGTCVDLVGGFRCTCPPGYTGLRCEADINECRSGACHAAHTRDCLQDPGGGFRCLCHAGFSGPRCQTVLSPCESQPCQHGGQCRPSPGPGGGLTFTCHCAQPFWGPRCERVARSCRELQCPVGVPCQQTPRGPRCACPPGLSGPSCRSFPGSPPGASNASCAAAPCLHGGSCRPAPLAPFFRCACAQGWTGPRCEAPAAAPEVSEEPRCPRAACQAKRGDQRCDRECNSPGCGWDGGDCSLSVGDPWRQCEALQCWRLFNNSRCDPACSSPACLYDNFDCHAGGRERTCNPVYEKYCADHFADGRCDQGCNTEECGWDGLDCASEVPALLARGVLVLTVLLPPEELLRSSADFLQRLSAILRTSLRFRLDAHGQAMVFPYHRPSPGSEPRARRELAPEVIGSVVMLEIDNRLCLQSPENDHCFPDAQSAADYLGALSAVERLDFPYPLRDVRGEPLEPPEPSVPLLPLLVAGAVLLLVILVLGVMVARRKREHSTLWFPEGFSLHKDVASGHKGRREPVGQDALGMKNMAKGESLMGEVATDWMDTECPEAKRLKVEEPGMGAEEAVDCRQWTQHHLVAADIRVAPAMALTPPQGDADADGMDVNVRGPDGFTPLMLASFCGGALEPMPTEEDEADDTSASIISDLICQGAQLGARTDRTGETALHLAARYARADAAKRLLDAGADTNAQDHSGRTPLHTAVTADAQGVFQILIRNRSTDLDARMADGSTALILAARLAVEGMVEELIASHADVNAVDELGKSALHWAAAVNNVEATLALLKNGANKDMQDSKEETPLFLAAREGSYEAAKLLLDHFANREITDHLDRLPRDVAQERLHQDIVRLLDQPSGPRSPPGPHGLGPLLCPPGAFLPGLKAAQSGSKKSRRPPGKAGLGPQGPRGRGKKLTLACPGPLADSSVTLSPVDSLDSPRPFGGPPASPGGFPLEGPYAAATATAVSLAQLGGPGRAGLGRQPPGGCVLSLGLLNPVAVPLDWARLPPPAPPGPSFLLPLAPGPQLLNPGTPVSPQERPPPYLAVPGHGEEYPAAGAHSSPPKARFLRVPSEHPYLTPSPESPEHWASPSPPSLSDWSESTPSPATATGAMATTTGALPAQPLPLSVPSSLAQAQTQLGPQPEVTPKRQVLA
Sequence of Torsin-1A-interacting protein 2 (Homo sapiens) (Q8NFQ8 whole entry, looked up): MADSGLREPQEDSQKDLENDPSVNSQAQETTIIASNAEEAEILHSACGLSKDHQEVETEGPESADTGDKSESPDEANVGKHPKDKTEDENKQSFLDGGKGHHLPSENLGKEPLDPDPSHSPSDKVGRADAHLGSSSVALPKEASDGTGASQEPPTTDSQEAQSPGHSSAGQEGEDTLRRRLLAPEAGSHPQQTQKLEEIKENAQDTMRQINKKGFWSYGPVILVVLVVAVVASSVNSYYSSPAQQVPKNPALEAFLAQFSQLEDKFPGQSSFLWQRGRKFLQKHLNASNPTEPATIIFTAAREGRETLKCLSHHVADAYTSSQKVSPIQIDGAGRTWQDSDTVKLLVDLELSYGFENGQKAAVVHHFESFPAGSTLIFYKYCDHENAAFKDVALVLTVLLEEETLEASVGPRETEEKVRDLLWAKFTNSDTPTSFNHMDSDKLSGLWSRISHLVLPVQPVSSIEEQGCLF

As for `CC(C)c1ccc(NN2C(C(O)C3CCCCC3)C=CC3C(=O)N(c4ccccc4)C(=O)C32)cc1` (stereo not given), the composite z-score was 1.02 in [1]; 3.07 in experiment [5]; 0.0779 in [7]; -0.0338 in experiment [8]; 1.03 in experiment [9]; 0.168 in experiment [10]. For the same compound, the z-score in experiment [2] was 0.487 (inactive); in experiment [3] it was 0.361 (inactive); in [4] it was -0.287 (inactive); in experiment [6], -1.23 (inactive).

With `COC(=O)[C@@]1(Cc2ccc(OC)cc2)[C@H]2c3cc(C(=O)N(C)C)n(Cc4c(CO)[nH]cc(C)c4=O)c3C[C@H]2CN1C(=O)c1ccccc1`, the composite z-score was -0.922 in experiment [1]; 3.22 in experiment [5]; 0.334 in experiment [7]; 0.0072 in experiment [8]; 0.0193 in experiment [9]; 0.215 in experiment [10]. Further, the z-score in experiment [2] is 0.0886 (inactive); in [3] it was 0.95 (inactive); in experiment [4], -0.622 (inactive); in experiment [6] it was -1.28 (inactive).

With `CC[C@@H]1C=C(C(=O)O)[C@H](c2cccc(Cl)c2)N1S(=O)(=O)c1ccc(C)cc1`, the composite z-score in experiment [1] was 0.877; in experiment [5], 3.5; in [7], 0.0595; in experiment [8], -0.791; in experiment [9] it was -0.118; in experiment [10], -0.128. Moreover, the z-score was -0.848 (inactive) in experiment [2], -0.874 (inactive) in experiment [3], -0.177 (inactive) in experiment [4] and -0.944 (inactive) in [6].

Turning to `COC(=O)C(CC#Cc1ccc2c(c1)[C@]1(C(=O)N2)[C@H](C(=O)NC[C@H](O)c2ccccc2)[C@H]2C(=O)O[C@H](c3ccccc3)[C@H](c3ccccc3)N2[C@@H]1c1ccc(O)cc1)C(=O)OC`, the composite z-score in experiment [1] is 0.356; in experiment [5] it was 0.719; in [7], -0.055; in [8] it was 0.264; in experiment [9], 0.401; in [10], -0.0509. The z-score is 0.542 (inactive) in experiment [2], 0.793 (inactive) in experiment [3], 0.162 (inactive) in experiment [4] and -1.02 (inactive) in experiment [6].

For `O=C1N(Cc2ccccc2)Cc2ccccc2C[C@@]12COC(c1ccc(OCCCO)cc1)=N2`, the composite z-score in experiment [1] is 1.38; in [5] it was 1.79; in [7], 0.363; in [8], 0.0489; in [9], 0.117; in experiment [10], -0.0315. The z-score in [2] was 1.92 (inactive); in experiment [3], -1.05 (inactive); in experiment [4] it was 6.73 (inactive); in experiment [6], 0.615 (inactive).

On to `COC(=O)c1ccc(OC)c(/C=C\CC(OC(=O)c2ccncc2)c2ccccc2)c1` (stereo not given), for which the composite z-score in experiment [1] was 0.264; in experiment [5], 0.179; in experiment [7], -0.0851; in experiment [8] it was 0.66; in experiment [9] it was 0.0482; in experiment [10] it was -0.0286. Besides, the z-score was -2.64 (inactive) in experiment [2], -2.43 (inactive) in [3], -0.0389 (inactive) in [4] and 1.27 (inactive) in experiment [6].

For `COc1ccc(NN2C(C(O)c3ccccc3)C=CC3C(=O)N(C4CCCCC4)C(=O)C32)cc1` (stereo not given), the composite z-score in experiment [1] worked out at 1.56; in experiment [5], 3.34; in experiment [7], 0.107; in [8], 1.08; in [9], 1.06; in [10] it was 0.0953. Besides, the z-score in [2] was -0.0673 (inactive); in experiment [3], 0.991 (inactive); in experiment [4], 1.34 (inactive); in experiment [6], 0.0456 (inactive).

Regarding `CC1CC/C=C\[C@H]2OC34C=CCN(CCN5CCOCC5)C(=O)[C@H]3N(C(CO)C(C)C)C(=O)[C@@H]4C2C(=O)O1` (stereo not given in full), the composite z-score was 1.42 in experiment [1]; 3.2 in [5]; -0.109 in experiment [7]; 0.122 in experiment [8]; 0.398 in experiment [9]; -0.0332 in experiment [10]. Moreover, the z-score in [2] was -0.662 (inactive); in experiment [3], -0.145 (inactive); in experiment [4], -0.188 (inactive); in experiment [6], -0.651 (inactive).

For `CCCCN1CC=CC23O[C@@H]4/C=C\CCC(C)OC(=O)C4[C@H]2C(=O)N(CCO)[C@@H]3C1=O` (stereo not given in full), the composite z-score in experiment [1] is -0.314; in [5], 3.4; in experiment [7] it was 0.0469; in experiment [8] it was -0.19; in [9], -0.342; in experiment [10] it was -0.157. The z-score in experiment [2] was -1.64 (inactive); in experiment [3], -1.02 (inactive); in experiment [4], -1.2 (inactive); in experiment [6] it was 2.26 (inactive).

Turning to `CCc1cccc(NC(=O)O[C@H]2[C@H](OC(=O)Nc3ccccc3-c3ccccc3)[C@H](OC(=O)Nc3ccccc3-c3ccccc3)[C@@H](OC)O[C@@H]2CO)c1`, the composite z-score in [1] is 1.55; in [5], 2.91; in experiment [7], 0.229; in experiment [8], 1.48; in [9], 1.05; in experiment [10] it was -0.0232. Besides, the z-score in experiment [2] was 1.95 (inactive); in [3], 1.31 (inactive); in experiment [4] it was 0.423 (inactive); in [6], -1.08 (inactive).

As to `COc1ccc([Si](C)(C)[C@H]2[C@H](CC(=O)N(CCO)Cc3ccccc3)O[C@@]3(C(=O)N(Cc4cccc(N5CCCCC5=O)c4)c4ccccc43)[C@@H]2C)cc1`, the composite z-score was 1.45 in [1]; 0.876 in experiment [5]; -0.0719 in experiment [7]; 0.659 in experiment [8]; 0.604 in experiment [9]; -0.045 in [10]. Moreover, the z-score in experiment [2] is -1.68 (inactive); in [3] it was -0.0671 (inactive); in [4], 2.14 (inactive); in experiment [6] it was 1.27 (inactive).

In the case of `O=C1O[C@H](c2ccccc2)[C@H](c2ccccc2)N2[C@H]1[C@@H](C(=O)N1CCN(c3ncccn3)CC1)[C@]1(C(=O)Nc3ccc(C#CC4(O)CCCCCC4)cc31)[C@H]2c1ccc(O)cc1`, the composite z-score is 1.55 in [1]; 2.57 in experiment [5]; -0.209 in experiment [7]; 1.2 in [8]; 1.11 in experiment [9]; -0.0225 in experiment [10]. Also, the z-score is 0.736 (inactive) in [2], -0.391 (inactive) in experiment [3], 1.21 (inactive) in [4] and 2.61 (inactive) in [6].

For the compound `C=C[C@H](C)[C@@H](OC(=O)Nc1ccc(SC)cc1)c1ccc(OCCO)cc1`, the composite z-score was 0.191 in experiment [1]; 1.84 in experiment [5]; -0.0391 in [7]; 1.05 in experiment [8]; 0.487 in experiment [9]; -0.225 in experiment [10]. Moreover, the z-score was 0.613 (inactive) in [2], -0.583 (inactive) in experiment [3], 1.92 (inactive) in [4] and 0.441 (inactive) in experiment [6].

Turning to `[N-]=[N+]=Nc1ccccc1C[C@@]1(C(=O)NCC(O)CO)N=C(c2ccc(OCCCO)cc2)O[C@@H]1c1ccccc1N=[N+]=[N-]` (stereo not given in full), the composite z-score came to 0.9 in [1]; 3.37 in [5]; 0.285 in [7]; 0.0196 in experiment [8]; 0.298 in [9]; 0.0001 in experiment [10]. Also, the z-score in [2] is -0.961 (inactive); in [3] it was 0.0801 (inactive); in [4], 0.23 (inactive); in experiment [6], 0.616 (inactive).
